Experiment [1] can be described thus: Cytometry Cell-Based qHTS for Inhibitors of the mTORC1 Signaling Pathway in MEF cells (AID 2668).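 Note: Tsc2-/- p53-/- mouse embryonic fibroblasts stably re-expressing wild-type Tsc2; percent cells positive for phospho-rpS6 Ser235/236 relative to propidium iodide stain.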 The procedure, abridged: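 MEFs (Tsc2-/-, p53-/- stably expressing WT Tsc2) treated 24 h at 37 degree Celsius, fixed, stained with Alexa-488 anti-phospho-rpS6 Ser235/236 and propidium iodide; Acumen laser scanning. Reported as % positive cells, phospho-S6 normalized to PI.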
On the technique in general: Quantitative high-throughput screening tests each substance at several concentrations.

Experiment [2] addresses Ubiquitin carboxyl-terminal hydrolase 2 (Homo sapiens) (UniProt O75604). The experiment in a line: qHTS Validation Assay for Inhibitors of Ubiquitin-specific Protease USP2a Using CHOP2 as the Reporter (AID 463106). The gist of the method:
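10nM USP2 core + cpd, 30min RT; add 25nM Ub-CHOP2/25nM substrate; 60min RT; FI 485/531nm. Buffer Tris pH 8.0, CaCl2, BME, CHAPS. Norm. to NEM = 100% inhibition; time-zero read flags fluorescent artifacts.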

Experiment [3] has as its target Tumor susceptibility gene 101 protein (Homo sapiens) (UniProt Q99816). The experiment in a line: qHTS Validation Assay for Iinhibitors of HIV-1 Budding by Blocking the Interaction of PTAP/TSG101 (AID 485342; calls by dose curve). The gist of the method: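 Tsg101 binding domain (10 uM) with FITC-labeled PTAP peptide (50 nM) in HEPES pH 7.5 buffer, 20 min at r.t. with compounds. Binding measured by fluorescence polarization.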

Experiment [4] in a line: qHTS Validation Assay to Find Inhibitors of Chronic Active B-Cell Receptor Signaling (AID 485345; active = well fitted curve in the direction sought with a large enough effect in the main read-out, with a control signal flat, not every such curve was filed as active). The gist of the method:
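Read-out: ratio of filter-corrected green (IkappaBalpha fusion) to red (native) luciferase signal in doxycycline-induced TMD8 cells after 4 h at 37C. Titration spanned 46 uM–3 nM; Data were normalised to basal cells and 10 uM MG-132 wells.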

Experiment [5] deals with Beta-2 adrenergic receptor (Homo sapiens) (UniProt P07550). Briefly: qHTS validation assay of beta-arrestin-biased ligands of beta2-adrenergic receptor (AID 485366). The procedure, abridged:
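Tango cells expressing recombinant beta2-AR and beta-arrestin with tTA-driven luciferase, in DMEM with 1% FBS. Compounds were titrated up to 46 microM for 18 hr at 37 degrees C. Luminescence was read 15 min after substrate; curves were fitted and class-assigned.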

In experiment [6] the target is ATP-dependent 6-phosphofructokinase (Trypanosoma brucei brucei) (UniProt O15648). Briefly: qHTS Validation Assay to Find Inhibitors of T. brucei phosphofructokinase (AID 485368). To be noted: T. brucei PFK enzyme assay, qHTS 7-point titration; at 57.5 µM (top of the series). The procedure, abridged:
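Activity was read as ADP production by luminescence (ADP-Glo) after 45 min at room temperature. The enzyme was 1.25nM PFK in 0.1M TEA pH 8.0 with 0.5 mM F6P, 0.1mM ATP and 5 mM MgCl2. Compounds were titrated up to 57 uM and % activity normalized to no-enzyme and full-enzyme controls.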

Experiment [7] concerns the target Thioredoxin reductase 1, cytoplasmic (Rattus norvegicus) (UniProt O89049). The experiment in a line: qHTS Assay for Substrates of Mammalian Selenoprotein Thioredoxin Reductase 1 (TrxR1) (AID 488772).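 Note: NADPH fluorescence in the first read after selenite addition and not the 8 min delta; a drop in NADPH fluorescence below the no-compound background marks a TrxR1 substrate.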 The gist of the method:
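Quantitative HTS in Tris-HCl buffer at pH 7.5 with EDTA and Tween-20, using rat TrxR1, 400 uM NADPH and 400 uM selenite (final). A fall in initial NADPH fluorescence relative to background marked substrate behaviour.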

Experiment [8] shares this target. The experiment in a line: qHTS Assay for Inhibitors of Mammalian Selenoprotein Thioredoxin Reductase 1 (TrxR1) (AID 488773).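 Note: drop in NADPH fluorescence over an 8 min run after selenite addition; nearly all actives have a fitted effect of over 40% in size.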 Particulars: Potency: inhibition. The procedure, abridged:
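Steps: enzyme (90 nM) plus NADPH (400 uM final), 5 min at ~22 deg C; compound added, 15 min; selenite (400 uM final) added; fluorescence followed for 8 min. Concentration-response curves derived from the normalized delta values.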

The target of experiment [9] is Flap endonuclease 1 (Homo sapiens) (UniProt P39748). Briefly: qHTS Validation Assay for the Inhibitors of Human Flap endonuclease 1 (FEN1) (AID 488816). The procedure, abridged:
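Readings taken at 0 and 15 min after starting the reaction with 50 nM (final) substrate supplied the signal. Compounds had first sat with 10 nM FEN1 reagent for 15 min at room temperature. Values come from Hill-equation concentration-response fits.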

For experiment [10], the target named is M-phase phosphoprotein 8 (Homo sapiens) (UniProt Q99549). Briefly: qHTS Validation Assay for Inhibitors for MPP8 Chromodomain Interactions with Methylated Histone Tails (AID 488949). Note: nearly all actives have a fitted effect of over 55% in size. Note: potency is the fitted concentration of half-maximal effect. The gist of the method:
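MPP8 (50 nM) was pre-bound to 50 nM biotinylated H3(1-18)K9me3 peptide in PBS pH 7.4 with 0.01% Tween-20. Compounds were then added for 30 min at room temperature, and complex disruption was read by AlphaScreen with streptavidin donor and nickel-chelate acceptor beads.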

The target in experiment [11] is Chromobox protein homolog 1 (Homo sapiens) (UniProt P83916). Briefly: qHTS Validation Assay for Inhibitors of HP1-beta Chromodomain Interactions with Methylated Histone Tails (AID 488953). Note: nearly all actives have a fitted effect of over 50% in size. Note: potency is the fitted concentration of half-maximal effect. The gist of the method:
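HP1-beta (50 nM) was preincubated 30 min at room temperature with biotinylated H3(1-18)K9me3 peptide (50 nM) in PBS pH 7.4, 0.01% Tween-20, then with compounds 30 min. AlphaScreen signal was read after streptavidin donor/nickel chelate acceptor beads (10 ug/mL final).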

Experiment [12] has as its target Methanococcus maripaludis chaperonin (MmCpn) (UniProt Q6LX38). The experiment in a line: High-Throughput Screening for Modulators of Cytosolic Chaperonin Activity: MmCpn Primary Screen (AID 488978).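 Note: 50 nM MmCpn enzyme hydrolysing 30 µM ATP at 37 °C.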 The gist of the method:
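MmCpn at 50 nM final was preincubated 5 min at RT with compound. ATP was then added at 30 uM final for 10 min at 37 C. ADP formed was detected by Transcreener HTRF (665/590 nm).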

For experiment [13], the target named is D(1A) dopamine receptor (Homo sapiens) (UniProt P21728). Briefly: HTS Assay for Allosteric Agonists of the Human D1 Dopamine Receptor: Primary Screen for Agonists (AID 488981). Note: potency is the fitted concentration of half-maximal effect. The gist of the method: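 Calcium flux in an inducible, force-coupled HEK293 Trex D1 line (overnight at 30 C): agonist mode is the 180 s kinetic read after compound; potentiator mode is the following 180 s read after dopamine at EC20.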
Chain of D(1A) dopamine receptor (Homo sapiens) (P21728 whole entry, looked up): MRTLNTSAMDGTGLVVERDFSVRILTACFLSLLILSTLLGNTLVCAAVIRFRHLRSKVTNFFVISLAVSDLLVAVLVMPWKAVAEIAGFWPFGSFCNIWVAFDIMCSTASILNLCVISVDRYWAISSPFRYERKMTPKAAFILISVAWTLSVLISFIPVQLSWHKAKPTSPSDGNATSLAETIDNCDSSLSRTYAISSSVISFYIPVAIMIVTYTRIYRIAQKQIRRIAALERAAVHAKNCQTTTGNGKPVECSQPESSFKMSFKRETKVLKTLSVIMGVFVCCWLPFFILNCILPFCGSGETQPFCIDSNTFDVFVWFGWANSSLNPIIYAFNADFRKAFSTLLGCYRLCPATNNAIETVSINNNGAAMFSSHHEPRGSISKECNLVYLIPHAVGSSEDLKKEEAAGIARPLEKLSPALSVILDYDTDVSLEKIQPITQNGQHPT

A short description of experiment [14]: Validation screen for inhibitors of Lassa infection (AID 463096; calls by dose curve; note: potency is the fitted concentration of half-maximal effect).
The nature of experiment [15]: Validation screen for small molecules that induce DNA re-replication in MCF 10A normal breast cells (AID 463097). Note: nearly all actives have a fitted effect of over 60% in size. Note: potency is the fitted concentration of half-maximal effect. The gist of the method: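 MCF 10A cells exposed to compound 48 hr at 37 C, 5% CO2, then Hoechst-stained 40 min. Laser-scanning imaging of nuclear DNA content (405 nm ex, 500-530 nm em); re-replication scored as rise in nuclei with elevated fluorescence intensity.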

Experiment [16] in a line: Quantitative high throughput screen for delayed death inhibitors of the malarial parasite plastid, 48 hour incubation (AID 488752). Note: nearly all actives have a fitted effect of over 65% in size. The gist of the method: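 Erythrocytes infected with P. falciparum carrying an integrated firefly luciferase reporter (2% hematocrit, 0.1% parasitemia final) were exposed to compounds in RPMI 1640/0.5% Albumax for 48 h at 37 C, 5% CO2. Growth inhibition was scored as reduced luminescence.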

Experiment [17] addresses Transient receptor potential cation channel subfamily V member 1 (Homo sapiens) (UniProt Q8NER1). The experiment in a line: HTS Assay for Compounds that Act as Enhancers of the Vanilloid Receptor 1 (AID 488979). The gist of the method: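 Calcium influx kinetics via Fluo-8 (480/520 nm) in TRPV1-expressing cells, 2000/well cultured overnight at 35.5C. Compound-alone read 3 min (agonist phase), followed by EC20 capsaicin challenge for 2 min (enhancer phase).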

Experiment [18] in a line: Quantitative high throughput screen for delayed death inhibitors of the malarial parasite plastid, 96 hour incubation (AID 488745). Note: nearly all actives have a fitted effect of over 70% in size. Note: potency is the fitted concentration of half-maximal effect. The procedure, abridged:
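P. falciparum carrying an integrated firefly luciferase reporter, grown in erythrocytes (2% hematocrit, 0.1% parasitemia final) in RPMI 1640/0.5% Albumax, was exposed to compound for 96 h (two generations) at 37 C, 5% CO2. Luminescence decrease indicated growth inhibition.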

Experiment [19] deals with Thyrotropin receptor (Homo sapiens) (UniProt P16473). Briefly: qHTS Assay for Antagonists of the Thyroid Stimulating Hormone Receptor (AID 488980). The procedure, abridged: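 TSHR-transfected HEK293 cells (2000/well) in HEPES-buffered HBSS with 70 uM RO 20-1724 were stimulated with 4 nM TSH (EC80, final) in the presence of compound. cAMP was measured by HTRF competition after lysis and 30 min at RT.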
Chain of Thyrotropin receptor (Homo sapiens) (P16473 whole entry, looked up): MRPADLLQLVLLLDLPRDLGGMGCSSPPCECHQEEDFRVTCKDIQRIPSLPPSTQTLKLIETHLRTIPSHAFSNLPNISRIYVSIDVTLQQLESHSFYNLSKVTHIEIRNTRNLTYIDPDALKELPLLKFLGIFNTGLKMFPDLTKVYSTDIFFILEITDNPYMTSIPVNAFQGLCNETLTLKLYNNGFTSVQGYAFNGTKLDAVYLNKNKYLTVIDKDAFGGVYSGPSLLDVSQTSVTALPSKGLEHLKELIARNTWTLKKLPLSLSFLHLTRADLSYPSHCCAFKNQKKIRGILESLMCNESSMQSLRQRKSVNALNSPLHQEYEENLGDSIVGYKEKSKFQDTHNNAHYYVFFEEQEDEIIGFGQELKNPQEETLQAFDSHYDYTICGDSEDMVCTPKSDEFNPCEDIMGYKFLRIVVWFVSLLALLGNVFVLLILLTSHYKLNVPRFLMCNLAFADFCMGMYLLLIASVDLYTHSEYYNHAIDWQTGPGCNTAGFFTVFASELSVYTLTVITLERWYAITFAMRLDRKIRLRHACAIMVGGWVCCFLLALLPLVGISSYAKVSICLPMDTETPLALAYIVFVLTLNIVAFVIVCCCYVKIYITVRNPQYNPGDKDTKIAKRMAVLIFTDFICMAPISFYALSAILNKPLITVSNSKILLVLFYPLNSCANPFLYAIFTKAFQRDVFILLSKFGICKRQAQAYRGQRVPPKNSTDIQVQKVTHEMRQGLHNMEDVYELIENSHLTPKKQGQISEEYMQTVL

For experiment [20], the target named is DNA polymerase III PolC-type (Bacillus subtilis (strain 168)) (UniProt P13267). Briefly: qHTS Validation Assay for the Inhibitors of DNA Replication in Gram-Positive Bacteria (AID 485295).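 Note: PicoGreen fluorescence of double-stranded DNA made on primed circular M13 template.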 The gist of the method:
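Reconstituted B. subtilis Pol III holoenzyme (PolC, beta clamp, SSB, primase) preincubated with compound, then M13Gori single-stranded circular template with dNTPs/NTPs added; room temperature reaction. Stopped with EDTA/PicoGreen; dsDNA fluorescence read, EDTA as full-inhibition control.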

Inconclusive results are not listed. Some structures have more than one record in an assay (separate samples or runs), and their calls can disagree. Active and inactive are the calls of the source. Unless noted, calls come from the whole dose curve; as a rule, active = well fitted curve in the direction sought with a large enough effect; inconclusive = small, poorly fitted or top-dose-only effect, or another doubt; inactive = no such curve, though single readings can be large; an effect the other way counts as inactive or inconclusive.

Chain of Ubiquitin carboxyl-terminal hydrolase 2 (Homo sapiens) (O75604 whole entry, looked up): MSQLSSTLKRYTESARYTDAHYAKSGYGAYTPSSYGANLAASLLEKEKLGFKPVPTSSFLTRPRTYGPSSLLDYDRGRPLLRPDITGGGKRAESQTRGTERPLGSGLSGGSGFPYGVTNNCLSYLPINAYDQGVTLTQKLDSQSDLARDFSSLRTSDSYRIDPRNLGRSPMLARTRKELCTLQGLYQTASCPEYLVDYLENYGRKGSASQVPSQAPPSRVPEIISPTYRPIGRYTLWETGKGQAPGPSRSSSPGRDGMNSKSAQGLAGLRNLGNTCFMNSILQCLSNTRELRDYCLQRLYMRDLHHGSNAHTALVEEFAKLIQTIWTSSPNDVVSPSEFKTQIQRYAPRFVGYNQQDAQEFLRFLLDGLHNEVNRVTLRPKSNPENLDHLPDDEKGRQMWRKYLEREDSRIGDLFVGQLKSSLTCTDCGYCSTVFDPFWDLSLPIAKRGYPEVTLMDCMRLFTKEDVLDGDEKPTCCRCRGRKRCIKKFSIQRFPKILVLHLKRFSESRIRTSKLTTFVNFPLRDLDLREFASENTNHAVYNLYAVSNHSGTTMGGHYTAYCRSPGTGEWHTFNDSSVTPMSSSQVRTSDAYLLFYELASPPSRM
Chain of Beta-2 adrenergic receptor (Homo sapiens) (P07550 whole entry, looked up): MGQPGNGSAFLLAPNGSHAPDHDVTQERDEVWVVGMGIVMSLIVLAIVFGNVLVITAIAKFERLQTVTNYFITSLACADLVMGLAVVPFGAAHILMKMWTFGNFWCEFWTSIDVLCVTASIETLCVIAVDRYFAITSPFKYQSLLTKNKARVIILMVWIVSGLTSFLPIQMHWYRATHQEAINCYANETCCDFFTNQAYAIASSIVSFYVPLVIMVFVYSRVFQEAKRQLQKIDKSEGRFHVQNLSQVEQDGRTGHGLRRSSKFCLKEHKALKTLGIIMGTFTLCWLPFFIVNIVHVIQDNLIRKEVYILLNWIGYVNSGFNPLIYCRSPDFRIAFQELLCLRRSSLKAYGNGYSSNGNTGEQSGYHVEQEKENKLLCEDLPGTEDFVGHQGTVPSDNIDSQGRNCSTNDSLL
Chain of ATP-dependent 6-phosphofructokinase (Trypanosoma brucei brucei) (O15648 whole entry, looked up): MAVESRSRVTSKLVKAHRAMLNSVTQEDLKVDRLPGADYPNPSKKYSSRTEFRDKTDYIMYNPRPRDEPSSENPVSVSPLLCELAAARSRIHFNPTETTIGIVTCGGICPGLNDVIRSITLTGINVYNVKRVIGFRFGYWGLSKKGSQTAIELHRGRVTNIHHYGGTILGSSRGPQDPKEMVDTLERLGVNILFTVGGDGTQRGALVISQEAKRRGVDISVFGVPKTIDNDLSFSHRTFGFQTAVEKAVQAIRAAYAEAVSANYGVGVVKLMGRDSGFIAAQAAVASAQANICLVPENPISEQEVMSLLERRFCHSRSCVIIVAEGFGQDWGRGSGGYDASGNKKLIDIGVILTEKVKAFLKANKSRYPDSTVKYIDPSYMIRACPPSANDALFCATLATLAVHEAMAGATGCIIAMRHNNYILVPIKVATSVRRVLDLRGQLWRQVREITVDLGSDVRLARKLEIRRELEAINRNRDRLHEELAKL
Chain of Flap endonuclease 1 (Homo sapiens) (P39748 whole entry, looked up): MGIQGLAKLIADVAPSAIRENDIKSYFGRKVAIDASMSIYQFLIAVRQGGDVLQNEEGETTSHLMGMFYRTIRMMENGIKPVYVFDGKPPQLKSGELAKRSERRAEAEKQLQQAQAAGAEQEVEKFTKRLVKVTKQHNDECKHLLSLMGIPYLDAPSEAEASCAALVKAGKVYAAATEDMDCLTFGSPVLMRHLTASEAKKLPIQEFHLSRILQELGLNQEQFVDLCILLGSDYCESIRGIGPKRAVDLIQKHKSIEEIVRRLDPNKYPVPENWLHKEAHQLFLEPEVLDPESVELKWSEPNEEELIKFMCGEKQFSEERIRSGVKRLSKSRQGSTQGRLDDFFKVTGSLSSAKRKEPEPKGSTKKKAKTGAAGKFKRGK
Chain of Transient receptor potential cation channel subfamily V member 1 (Homo sapiens) (Q8NER1 whole entry, looked up): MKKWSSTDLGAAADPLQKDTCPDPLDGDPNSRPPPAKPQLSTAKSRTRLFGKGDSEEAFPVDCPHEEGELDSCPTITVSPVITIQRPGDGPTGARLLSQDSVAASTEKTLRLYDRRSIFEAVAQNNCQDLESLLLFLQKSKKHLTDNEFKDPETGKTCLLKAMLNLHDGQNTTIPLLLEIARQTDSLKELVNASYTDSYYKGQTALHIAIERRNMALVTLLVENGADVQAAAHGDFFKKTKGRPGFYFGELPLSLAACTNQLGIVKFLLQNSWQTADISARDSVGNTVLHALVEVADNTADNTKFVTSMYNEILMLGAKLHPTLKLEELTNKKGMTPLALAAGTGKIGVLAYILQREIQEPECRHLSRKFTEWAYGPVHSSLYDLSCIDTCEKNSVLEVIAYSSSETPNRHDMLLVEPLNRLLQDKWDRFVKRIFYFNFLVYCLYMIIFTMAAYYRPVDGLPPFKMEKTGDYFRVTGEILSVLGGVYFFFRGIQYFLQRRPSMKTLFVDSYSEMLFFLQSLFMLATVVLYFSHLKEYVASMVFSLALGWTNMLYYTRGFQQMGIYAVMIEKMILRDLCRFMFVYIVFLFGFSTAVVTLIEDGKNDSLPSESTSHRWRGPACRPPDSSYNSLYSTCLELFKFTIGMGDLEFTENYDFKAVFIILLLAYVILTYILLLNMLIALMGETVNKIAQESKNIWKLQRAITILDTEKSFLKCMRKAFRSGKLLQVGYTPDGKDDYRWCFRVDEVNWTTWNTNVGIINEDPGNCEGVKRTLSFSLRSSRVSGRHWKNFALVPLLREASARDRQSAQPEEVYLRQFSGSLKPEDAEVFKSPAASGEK
Chain of Methanococcus maripaludis chaperonin (MmCpn) (Q6LX38 1-543): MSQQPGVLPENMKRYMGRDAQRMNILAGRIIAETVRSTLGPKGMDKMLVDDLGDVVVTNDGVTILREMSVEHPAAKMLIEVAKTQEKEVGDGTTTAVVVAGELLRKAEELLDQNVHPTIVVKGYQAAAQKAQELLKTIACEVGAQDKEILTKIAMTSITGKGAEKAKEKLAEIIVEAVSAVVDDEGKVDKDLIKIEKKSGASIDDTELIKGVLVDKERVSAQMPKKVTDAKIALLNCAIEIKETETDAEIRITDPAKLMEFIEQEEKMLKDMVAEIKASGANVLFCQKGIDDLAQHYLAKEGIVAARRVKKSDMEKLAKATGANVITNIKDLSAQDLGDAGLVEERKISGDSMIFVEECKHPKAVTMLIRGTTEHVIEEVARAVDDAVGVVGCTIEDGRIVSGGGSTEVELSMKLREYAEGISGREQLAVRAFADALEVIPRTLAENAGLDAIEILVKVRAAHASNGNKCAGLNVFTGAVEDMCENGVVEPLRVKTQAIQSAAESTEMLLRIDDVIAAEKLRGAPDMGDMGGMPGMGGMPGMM
Chain of Chromobox protein homolog 1 (Homo sapiens) (P83916 whole entry, looked up): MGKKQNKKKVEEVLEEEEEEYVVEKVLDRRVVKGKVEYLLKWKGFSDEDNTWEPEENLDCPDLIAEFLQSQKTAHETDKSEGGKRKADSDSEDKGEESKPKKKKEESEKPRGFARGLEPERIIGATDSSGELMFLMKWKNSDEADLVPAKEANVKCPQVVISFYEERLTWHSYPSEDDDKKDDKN

In the case of `COC(=O)[C@@H](N)CCCN=C(N)N[N+](=O)[O-]`, the Potency entry in experiment [1], in experiment [2], in [8], in [9], in experiment [10] and in [11] was “inactive” in each case. Moreover, the Potency result in experiment [13] is “inactive”. Besides, the compound was classed as inactive in experiment [3], in experiment [4], in experiment [5], in experiment [6], in experiment [7] and in experiment [12].
In the case of `C[N+](C)(C)CC(=O)O`, the Potency entry in experiment [14], in [15], in experiment [16], in experiment [9] and in [10] was “inactive” in each case. In addition, the outcome in experiment [17] was inactive.
For the compound `CCn1cc(C(=O)O)c(=O)c2cc3c(cc21)OCO3`, the Potency result in [14] was “inactive”. Also, the compound was called inactive in experiment [7]. Besides, the Potency in experiment [11] was 6.7 nM (active).
For the compound `c1ccc(CCCN2CCN(CCOC(c3ccccc3)c3ccccc3)CC2)cc1`, the outcome in experiment [3], in experiment [4], in experiment [5], in experiment [7], in experiment [12] and in experiment [17] was inactive. In addition, in experiment [19], the call was inactive. Moreover, the Potency in [18] was 2.08 µM (active); in experiment [10] it was 39.8 µM (active); in experiment [11] it was 8.4 nM (active). Also, the Potency result in experiment [9] and in experiment [13] was “inactive” in each case.
`CC(C)Oc1cccnc1N(C)C1CCN(Cc2ccccc2)CC1`: the Potency entry in experiment [1], in experiment [14], in experiment [18], in [16], in experiment [8] and in experiment [9] was “inactive” each time. In addition, the Potency result in experiment [10] and in [13] was “inactive” throughout. For the same compound, the outcome in [3], in experiment [4], in [5], in experiment [7], in experiment [12] and in experiment [17] was inactive. Besides, the outcome in experiment [19] was inactive.
`CCN(CC)CCNC(=O)c1ccc(NC(C)=O)cc1`: the Potency entry in experiment [14] was “inactive”.
In the case of `CC(C[N+](C)(C)C)OC(N)=O` (configuration not stated), the Potency entry in [14] is “inactive”.
With `CN[C@@H]1C[C@@H](c2ccc(Cl)c(Cl)c2)c2ccccc21`, the Potency entry in experiment [20], in experiment [10] and in [11] was “inactive” each time. The call in [3], in experiment [5], in experiment [7], in experiment [12] and in experiment [19] was inactive. In experiment [13], the Potency is 12.6 µM (active).
`COc1ccc2c(c[n+](C)c3c4cc5c(cc4ccc23)OCO5)c1OC`: the Potency result in experiment [1], in experiment [2], in [18], in experiment [10] and in experiment [13] was “inactive” each time. Further, the Potency in [14] was 10 µM (active). For the same compound, the outcome in experiment [3], in experiment [5], in experiment [7], in experiment [12], in experiment [17] and in experiment [19] was inactive.
For the compound `CC[C@@H](C(N)=O)N1CCCC1=O`, the Potency result in experiment [1], in experiment [2], in experiment [9], in [10], in experiment [11] and in experiment [13] was “inactive” throughout. Further, the outcome in experiment [3], in experiment [4], in experiment [5], in experiment [6], in experiment [7] and in [12] was inactive.
With `CN[C@@H](C)[C@H](O)c1ccccc1`, the Potency in experiment [14] was 10 µM (active); in experiment [10], 3.55 µM (active). Further, the call in [19] was inactive.
As for `C[N+]1(C)C2CC(OC(=O)[C@H](CO)c3ccccc3)CC1C1OC12` (some centres not stated), the call in [6] was inactive. The Potency entry in experiment [9] and in experiment [10] was “inactive” in each case. In addition, the Potency in experiment [11] was 7.5 nM (active) and inactive.
For the compound `CCc1c(C)[nH]c2c1C(=O)C(CN1CCOCC1)CC2` (configuration not stated), the Potency result in experiment [14] is “inactive”.
`CC[C@@H]1C(=O)OC[C@@H]1Cc1cncn1C`: the Potency entry in [14], in [15], in experiment [18], in experiment [16] and in [10] was “inactive” in each case. The result in experiment [17] and in experiment [19] was inactive.
For `CC1=C(/C=C/C(C)=C/C=C/C(C)=C/C(=O)O)C(C)(C)CCC1`, the Potency result in experiment [14] was “inactive”.
Turning to `Clc1ccc(C(c2ccc(Cl)cc2)n2cc[n+](CC(OCc3ccc(Cl)cc3Cl)c3ccc(Cl)cc3Cl)c2)cc1` (configuration not stated), the Potency in experiment [14] is 11.2 µM (active); in experiment [15] it was 11.2 µM (active); in experiment [10] it was 35.5 µM (active) and inactive; in experiment [11] it was 50100 nM (active). The Potency entry in experiment [9] is “inactive”. The result in [17] and in experiment [19] was inactive.

The values are drawn from PubChem BioAssay (NCATS).
